According to PubChem BioAssay AID1745848 (National Center for Advancing Translational Sciences (NCATS), 2022):
The whole screen tested about 2,100 compounds, of which about 940 (45%) were called active. About 48% were inconclusive and are not listed. Calls come from the whole dose curve; as a rule, active = well fitted inhibition curve with a large enough effect; inconclusive = small, poorly fitted or top-dose-only effect; inactive = no such curve, though single readings can be large or run the other way. The set was probably picked from earlier hits. The list shows a part of the results.

Assay: Confirmatory qHTS for Inhibitors of ATXN expression; note: nearly all actives have a fitted effect of over 65% in size
Settings: ATXN2-luciferase reporter cells, luminescence, 24 h; series mostly up to 11.5 µM
How it was run: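 Cells carrying ATXN2-luciferase reporter exposed 24 h at 37 C to compound. Viability then read by CellTiter-Fluor (25 uM GF-AFC, 30 min), followed by SteadyGlo luminescence; medium-only wells set 100% inhibition.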
Potency is the fitted concentration of half-maximal effect.

SMILES	Potency
Cc1ccc(C)c(NC(=O)CSc2n[nH]c(-c3ccccn3)n2)c1	22.4 µM (active)
O=C(/C=C/c1ccco1)Oc1cc(Br)cc(/C=N/NC(=O)c2ccccc2O)c1	0.447 µM (active)
CCCCOc1ccc(CSC(=N)N)cc1Cl	25.1 µM (active)
Brc1cnc2nc(SCc3nc4ccccc4[nH]3)[nH]c2c1	2.82 µM (active)
Cc1cc(C(=O)N/N=C/c2cc(Br)ccc2OC(=O)c2ccccc2)n[nH]1	2.51 µM (active)
O=C(CCC(=O)Nc1cc(C(F)(F)F)ccc1Cl)N/N=C\c1cc([N+](=O)[O-])ccc1O	3.16 µM (active)
CN1CCN(c2cc(-c3cc(O)c4ncccc4c3)ccn2)CC1	12.6 µM (active)
O=C(N/N=C/c1cc([N+](=O)[O-])ccc1O)c1cccc2cc[nH]c12	3.16 µM (active)
O=C(/C=C\c1ccco1)Nc1nc(-c2ccc3ccccc3c2)cs1	inactive
Cc1cccc(OCCCC(=O)Nc2nc3ccccc3[nH]2)c1	0.891 µM (active)
N#C/C(=C\C=C\c1ccccc1[N+](=O)[O-])C(=O)NCc1ccccc1	2.82 µM (active)
COc1cccc(NC(=S)/C(=C(\[O-])c2cc(C)n(-c3ccccc3F)c2C)[n+]2ccc(N(C)C)cc2)c1	15.8 µM (active)
COc1cc(OC)c(OC)cc1/C=C1\CC(C)C/C(=C\c2cc(OC)c(OC)cc2OC)C1=O (centres undefined)	14.1 µM (active)
COc1ccc(-c2csc(NC(=O)C3CCN(c4ncnc5sc(C)c(C)c45)CC3)n2)cc1OC	3.98 µM (active)
CCCc1nc(NC2CCCCC2)c(C#N)c2c1COC(C)(C)C2	inactive
COc1cccc(/C=N/NC(=O)c2cc3c(OC)cccc3[nH]2)c1O	2.24 µM (active)
Cc1cc(C)cc(NC(=O)c2ccc([N+](=O)[O-])o2)c1	2.82 µM (active)
CN(C)c1cc[n+](CC(=O)c2ccc(-c3ccccc3)cc2)cc1	2.24 µM (active)
O=C(Nc1ccccc1C(=O)Nc1nnc(C(F)(F)F)s1)c1ccccc1	1.78 µM (active)
O=C(CSCc1ccc(Cl)cc1)Nc1cc([N+](=O)[O-])ccc1O	inactive

SMILES	Potency
CCn1c(/C=C/c2ccc([N+](=O)[O-])o2)nc2ccccc2c1=O	7.08 µM (active)
O=C(Nc1nnc(C2CC2)o1)c1ccc(S(=O)(=O)N2CCCc3ccccc32)cc1	7.08 µM (active)
Fc1ccc2[nH]c3c(NCc4ccccc4)ncnc3c2c1	1.12 µM (active)
NNC(=O)/C(=N/Nc1ccccc1)S(=O)(=O)c1ccc(Cl)cc1	4.47 µM (active)
CCCCCc1ccc(OCCC[n+]2ccccc2)c(CCCCC)c1	14.1 µM (active)
O=C(Nc1ccc2c(c1)CCC2)C1CCN(c2c3c(nc4ncnn24)CCC3)CC1	7.94 µM (active)
O=C(N/N=C\c1cc(Br)ccc1O)c1ccc(S(=O)(=O)N2CCCCC2)cc1	0.794 µM (active)
CCc1nc2c(OCCOc3ccc(F)cc3)cccn2c1N(C)C(=O)c1ccco1	inactive
CCN1C(=O)/C(=C/c2nc3ccccc3c(=O)n2-c2ccccc2)c2ccccc21	25.1 µM (active)
C=CCSc1nc2ccccc2n1C(=O)/C=C/c1ccc(OC)c(OC)c1	2.82 µM (active)
CCCCC(=O)NC(c1ccccc1Cl)c1ccc2cccnc2c1O (centres undefined)	2 µM (active)
COc1ccccc1N(CC(=O)N/N=C(\C)c1ccccc1O)S(=O)(=O)c1ccc(C)cc1	15.8 µM (active)
CCc1nc2ccc(C(=O)Nc3cc(-c4ccccc4)ccc3OC)cn2c1N(CC)CC(=O)N(C)C	28.2 µM (active)
Cc1cc(N/N=C/c2ccccc2[N+](=O)[O-])nc(-n2nc(C)cc2C)n1	3.16 µM (active)
Cc1cc(NC(=O)/C=C/C(=O)N(c2ccccc2C)C(C(=O)NC2CCCC2)c2ccc(F)cc2)no1 (centres undefined)	3.55 µM (active)
Cc1ccc(C(=O)NCCN2C3=NC[C@@H](Cc4ccccc4)N3C[C@H]2Cc2ccc(O)cc2)cc1Br	2.82 µM (active)
CCC(=O)NC(c1ccc(OC)cc1)c1cc(Cl)c2cccnc2c1O (centres undefined)	3.16 µM (active)
COc1cc(C)c(C(=O)CC(=O)c2c(C)cc(OC)cc2C)c(C)c1	inactive
O=C(Nc1ccc[n+](CC(=O)c2cccc3ccccc23)c1)c1ccccc1	3.55 µM (active)
O=C(NCC1CC1)c1ccc2c(c1)S(=O)(=O)c1cc(Cl)ccc1C2=O	inactive

SMILES	Potency
Cn1c(/C=C/c2cccc([N+](=O)[O-])c2)c([N+](=O)[O-])c(=O)n(C)c1=O	25.1 µM (active)
Cc1cccc(C2=NN(c3ccccc3)[C@H](CO)[C@H]2c2ccc(Cl)cc2)c1	inactive
CCCC[C@@H](CNC)NC[C@H](NCCCCC1CCCCC1)C(C)C	28.2 µM (active)
COc1ccc(CC(=O)N/N=C(\C)c2ccccn2)cc1	11.2 µM (active)
COCCNc1nc(-c2cc(C)n(CCc3ccc(OC)cc3)c2C)cs1	inactive
Cc1[nH]n2c(=O)cc(C(C)(C)C)nc2c1-c1ccccc1	7.08 µM (active)
OC[C@@H]1CN(Cc2ccc(-c3ccccc3)cc2)C[C@H](n2cnc3c(Nc4ccccc4)ncnc32)O1	15.8 µM (active)
Cc1ccccc1N=Nc1ccc(O)c2ncccc12	1.41 µM (active)
CC(C)CCNC(=O)COc1cccc2c1OC(C)(C)C2	inactive
C/C(=N\NC(=O)CCCNc1ccc(C)cc1)c1ccccn1	14.1 µM (active)
OCCN1CCN(C(=S)c2ccc(-c3ccccc3)cc2)CC1	1.78 µM (active)
Cc1cc(C)nc(/N=C(\N)Nc2ccc(C(C)C)cc2)n1	2.24 µM (active)
O=C(C1CCCCC1)N1CCN(c2ccnc3cc(Cl)ccc23)CC1	3.98 µM (active)
COc1ccc(-c2cc(CNc3nc(NC(C)C)nc4cc(-c5ccccc5)sc34)on2)cc1	11.2 µM (active)
COc1cccc(C2CC(c3c(-c4ccccc4)c4cc(Cl)ccc4[nH]c3=O)=NN2S(C)(=O)=O)c1OC (centres undefined)	2.82 µM (active)
CCOC(=O)c1ccc(N=c2sc(C(=O)OC)cc(=O)n2-c2ccc(C(=O)OCC)cc2)cc1	3.98 µM (active)
COc1ccc(OCc2cccc(C(=O)Nn3cc([N+](=O)[O-])cn3)c2)cc1	0.398 µM (active)
COc1ccc(C(=O)Nc2nc(-c3ccc(S(=O)(=O)N4CCOCC4)cc3)cs2)cc1	1.78 µM (active)
COc1cccc(/C=N/NC(=O)CSc2ccccc2C)c1O	12.6 µM (active)
